# GDH-TPI counter-1: inhibits GDH-TPI coupling enzymes, artifact for Mtb FBA screen; inhibition, % at 4.8 µM; hit rate 1.2% among 360,000; GDH-TPI coupled enzyme counterscreen, NADH absorbance; AID 588335; in the data active = inhibition above about 30%;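 also: 0% = DMSO wells and 100% = wells lacking the enzyme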
# Mtb UGM inh: inhibitors of M. tuberculosis UDP-galactopyranose mutase | P9WIQ1 | purified UGM, fluorescence polarization probe displacement | inhibition, % at 10 µM | hit rate 0.06% among 320,000; in the data active = inhibition above about 10%, passing the limit was not always enough
# Target sequence (P9WIQ1 whole entry, looked up): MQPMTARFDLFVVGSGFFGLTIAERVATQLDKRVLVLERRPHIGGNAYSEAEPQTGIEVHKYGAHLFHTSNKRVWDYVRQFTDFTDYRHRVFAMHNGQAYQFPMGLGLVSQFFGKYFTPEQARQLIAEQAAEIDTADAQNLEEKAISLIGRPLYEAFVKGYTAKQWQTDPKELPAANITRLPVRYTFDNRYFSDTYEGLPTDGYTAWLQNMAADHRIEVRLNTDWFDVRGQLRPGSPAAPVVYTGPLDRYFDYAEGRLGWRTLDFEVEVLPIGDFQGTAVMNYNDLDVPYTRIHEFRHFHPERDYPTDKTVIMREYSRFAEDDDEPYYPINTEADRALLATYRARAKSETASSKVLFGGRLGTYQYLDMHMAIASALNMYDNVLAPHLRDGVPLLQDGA
# Mtb FBA inh: Mtb fructose-bisphosphate aldolase inhibition. P9WQA3. purified M. tuberculosis FBA, fluorescence read-out. inhibition, % at 1 µM. hit rate 2.3% among 360,000. AID 588726;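 also: 0% = vehicle and 100% = reference inhibitor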
# Rv3671c inh: inhibits the M. tuberculosis serine protease Rv3671c | P9WHR9 | inhibition, % at 5.96 µM | hit rate 0.048% among 320,000 | AID 2606; in the data active = inhibition above about 38%;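 also: extracellular domain of Rv3671c used as enzyme; 0% = enzyme with DMSO and 100% = no enzyme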
# Mtb FBA confirm: confirmation of M. tuberculosis fructose-bisphosphate aldolase inhibitors | shares compounds with Mtb FBA inh | purified M. tuberculosis FBA, fluorescence read-out | hit rate 78% among 5,600 | inhibition, % at 1 µM;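 also: 0% = vehicle wells and 100% = reference inhibitor wells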
# GDH-TPI counter-2: counter-screen for M. tuberculosis FBA inhibitors: GDH-TPI coupled enzyme inhibition. GDH-TPI coupled enzyme counterscreen, fluorescence. shares compounds with Mtb FBA inh. hit rate 81% among 5,600. AID 652141. inhibition, % at 1 µM; in the data active = inhibition above about 10%
# An asterisk follows results filed as active; · = no result shown; + = active, no number. Sampled rows, rich in hits. Any-hit rate of the full collection: about 3.5%. Rule as the data show it, unless noted: active = inhibition above about 27%; inactive = the rest.
SMILES,GDH-TPI counter-1,Mtb UGM inh,Mtb FBA inh,Rv3671c inh,Mtb FBA confirm,GDH-TPI counter-2
CCN(CC)c1ccc2c(C)c(CO)c(=O)oc2c1,8,4,49*,-14,+,+
CCC1(C)Cc2c(sc3[nH]c(=O)[nH]c(=O)c23)CS1 (configuration not stated),11,-1,80*,-22,72*,61*
Cc1cnc(C(=O)OC(C(=O)c2c[nH]c3ccccc23)c2ccccc2)cn1 (configuration not stated),-6,-1,0,3,·,·
COc1ccc2nc(C)c3c(c2c1)OC(C)C3 (configuration not stated),2,-3,10,0,·,·
Cc1cc(C(=O)COC(=O)c2cccc(O)c2)c(C)n1C1CC1,7,-1,6,0,·,·
Cc1cc(OC(C)C(=O)NCc2ccncc2)c2c3c(c(=O)oc2c1)CCCC3 (configuration not stated),10,2,71*,-1,178*,154*
CN(C)CCNC(=O)c1c(NC(=O)c2ccccc2)sc2c1CCCC2,22,1,40*,-2,114*,109*
COc1ccc(N2C(=O)c3ccccc3NC2c2ccc(NC(C)=O)cc2)c(OC)c1 (configuration not stated),5,1,42*,-2,91*,64*
Cc1noc(C)c1NC(=O)Nc1cccc2c1O[C@H](CN(C)S(=O)(=O)c1cn(C)cn1)[C@@H](C)CN([C@H](C)CO)C2=O,8,0,-1,-9,·,·
Cc1cc(C)n(-c2ccc(C(=O)N3CCC(CO)(Cc4ccccc4)CC3)cc2)n1,-8,-1,-2,1,·,·
O=S(=O)(NCc1ccccc1)c1ccc(-c2cnc(C3CC3)o2)cc1,3,1,27*,-3,+,158*
O=C(Cc1c(F)cccc1Cl)NNC(=O)c1ccc(Br)s1,-2,0,3,3,·,·
O=C(Cc1cccs1)Nc1ccc(-c2nnc(-c3ccco3)o2)cc1,7,0,49*,-10,83*,67*
COCc1cc(C)[nH]c(=O)c1C#N,18,2,66*,6,53*,41*
Cc1cccc(C)c1NC(=O)CNC(=O)c1c(-c2ccccc2)noc1C,-7,-1,0,3,·,·
Cc1sc2nc(-c3ccccn3)[nH]c(=O)c2c1-c1ccccc1,7,-1,31*,-7,46*,37*
Cn1nc(-c2ccc(Cl)cc2)c2cc(C(=O)NCC3CCCO3)sc21 (configuration not stated),7,-1,63*,-16,81*,57*
FC(F)(F)c1cc(-c2cccs2)nc(-n2cc(Cl)cn2)n1,20,0,30*,0,41*,35*
COc1ccc(CC(=O)Nc2ccc(S(=O)(=O)N3CCN(C)CC3)cc2)cc1,-1,3,-1,3,·,·
CCCN1C(=O)c2ccccc2NC1c1ccc(OC)cc1OC (configuration not stated),0,-3,81*,1,45*,43*
CC(=O)Nc1ccc(S(=O)(=O)Nc2nc3ccccc3nc2Cl)cc1,-3,-1,-1,3,·,·
On1nnc2c3ccccc3c3ccccc3c21,6,2,3,-8,·,·
Cc1ccn2c(NCc3ccccc3)c(-c3cccc(SC4CCCCC4)c3)nc2c1,13,4,28*,11,39*,30*
S=c1nc(-c2ccccc2)n(Cc2cccnc2)c2c1CCCC2,·,2,·,4,·,·
COc1cc(C(=O)NCCCNc2nc3cc(C)cc(C)c3cc2C#N)cc(OC)c1OC,14,0,32*,-2,85*,55*
SMILES,GDH-TPI counter-1,Mtb UGM inh,Mtb FBA inh,Rv3671c inh,Mtb FBA confirm,GDH-TPI counter-2
CCOc1ccc(-c2nc(C#N)c(N3CCN(CC)CC3)o2)cc1,28,3,59*,0,44*,49*
Cc1nc2nc(COc3ccccc3)nn2c(C)c1Cl,5,1,39*,2,+,189*
O=C(N/N=C/c1cccc([N+](=O)[O-])c1)c1c[nH]c2ccccc12,18,3,3,-1,·,·
O=C(Nc1ccc(F)cc1)c1ccc2snnc2c1,5,5,46*,-7,122*,114*
C[C@@H]1CN([C@@H](C)CO)C(=O)c2cccc(NC(=O)c3nc4ccccc4s3)c2O[C@@H]1CN(C)CC1CC1,13,0,-2,-2,·,·
Cc1cc(OCC(=O)NCCc2ccc(Cl)cc2)c2c(C)cc(=O)oc2c1,1,-2,4,0,·,·
Cc1c(CCC(=O)O)c(=O)oc2cc(OCc3cccc(F)c3)ccc12,8,-2,86*,-4,9,0
CCOc1ccc(C(C(=O)NCC2CCCO2)N(C(=O)c2snc(C(N)=O)c2N)c2ccccc2F)cc1 (configuration not stated),13,0,53*,8,62*,51*
CC(C)C(NC(=O)c1ccc(Cl)c([N+](=O)[O-])c1)C(=O)NCc1ccccn1 (configuration not stated),11,3,-4,8,·,·
O=C1c2cccc3cccc(c23)C(=O)N1c1ccccn1,9,-2,51*,5,-16,-16
N#Cc1cccnc1N1CCC(C(N)=O)CC1,9,0,30*,4,50*,38*
COc1ccc2[nH]c(=O)c(-c3noc(-c4ccccc4)n3)cc2c1,8,-1,32*,-12,165*,117*
CC(=O)Nc1cc(-c2cccc(C(=O)NCCN(C)C)c2)cn2c(-c3ccc(S(C)(=O)=O)cc3)cnc12,11,·,61*,·,+,+
Cc1ccc(-c2cc(C(=O)NCCCN3CCOCC3)c3ccccc3n2)cc1C,7,2,66*,0,70*,70*
CCCCc1cc(=O)oc2cc(C)cc(OC(C)C(=O)NCc3cccnc3)c12 (configuration not stated),-5,1,56*,0,55*,43*
Cc1ccc(C)c(S(=O)(=O)NCC(c2ccco2)N2CCc3ccccc3C2)c1 (configuration not stated),3,3,74*,-7,81*,74*
CCOCCCNC(=O)C(NC(=O)c1ccccc1O)c1ccc(C)cc1 (configuration not stated),4,0,42*,-4,+,169*
CCCc1c2ccccc2nc2ccccc12,8,3,50*,2,38*,34*
COc1ccc(-n2cc(CNC3CCN(C)CC3)c(-c3cccc(F)c3)n2)cc1,13,-2,64*,-13,189*,162*
CC1CCCC12NC(=O)NC2=O (configuration not stated),-2,·,0,·,·,·
NS(=O)(=O)c1ccc(NC(=O)CCC(=O)c2ccc(Cl)s2)cc1,-2,-2,-2,2,·,·
COC(=O)C1CCN(C(=O)COC(=O)c2oc3ccc(OC)cc3c2C)CC1,2,0,51*,-3,108*,103*
CS(=O)(=O)c1ccc2nc(NC(=O)c3ccccc3Cl)sc2c1,19,-1,-1,·,·,·
CN1CCN(c2oc(-c3ccc([N+](=O)[O-])cc3)nc2C#N)CC1,13,-3,-1,-4,·,·
Cc1cc2nc(-c3cccnc3SCC(=O)NCc3ccco3)[nH]c2cc1C,17,1,40*,-14,3,-3
O=c1cc(-c2ccco2)oc2c1ccc1ccccc12,21,3,49*,-3,+,+
Nc1c(C(=O)NCc2ccc3c(c2)OCO3)c2nc3ccccc3nc2n1CCCN1CCOCC1,2,-2,10,8,·,·
CC(C)(C)c1ccc(C(=O)N2CCC(C(=O)NC3CCCCCC3)CC2)cc1,4,-1,-5,-1,·,·

# High-throughput results deposited in PubChem BioAssay by several laboratories.
